# Source: the supplement of paper PMC8728848
# Shown is part of a subset that was picked to be rich in the strongest signals.
# B1: Microvirin-2 (Microcystis aeruginosa) (protein)
# chain: MPNFSHTCSSINYDPDSTILSAECQARDGEWLPTELRLSDHIGNIDGELQFGDQNFQETCQDCHLEFGDGEQSVWLVCTCQTMDGEWKSTQILLDSQIDNNDSQLEIGGSMPNFSHTCSSINYDPDSTILSAECQARDGEWLPTELRLSDHIGNIDGELQFGDQNFQETCQDCHLEFGDGEQSVWLVCTCQTMDGEWKSTQILLDSQIDNNDSQLEIG
# Assays:
# Assay in all cases: glycan array binding signal (z-score within array); higher = stronger binding
# Conditions in all cases: glycan notation: IUPAC condensed, linker removed
# [1] = biological target: Fuc(a1-2)Gal(b1-3)GalNAc(b1-4)[Neu5Ac(a2-3)]Gal(b1-4)Glc
# Outline: (§1)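 Negative Z-scores can be read as non-binding. The Z-score is calculated within each array and then averaged across arrays of one protein sequence at different concentrations or buffers and across linkers. Arrays, 3228 in all, were curated from the Consortium for Functional Glycomics database and kept only where the protein sequence was available.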
# Fuc(a1-2)Gal(b1-3)GlcNAc = biological target: Fuc(a1-2)Gal(b1-3)GlcNAc
# Outline: as §1
# [2] = biological target: Fuc(a1-2)Gal(b1-3)GlcNAc(b1-2)Man(a1-3)[Fuc(a1-2)Gal(b1-3)GlcNAc(b1-2)Man(a1-6)]Man(b1-4)GlcNAc(b1-4)GlcNAc
# Outline: as §1
# [3] = biological target: Fuc(a1-2)Gal(b1-3)[Fuc(a1-4)]GlcNAc(b1-3)[Fuc(a1-3)[Gal(b1-4)]GlcNAc(b1-6)]Gal(b1-4)Glc
# Outline: as §1
# [4] = biological target: Fuc(a1-2)[Gal(a1-3)]Gal(b1-3)GlcNAc
# Outline: as §1
# [5] = biological target: Fuc(a1-2)[Gal(a1-3)]Gal(b1-4)GlcNAc(b1-2)Man(a1-3)[Fuc(a1-2)[Gal(a1-3)]Gal(b1-4)GlcNAc(b1-2)Man(a1-6)]Man(b1-4)GlcNAc(b1-4)GlcNAc
# Outline: as §1
# [6] = biological target: Fuc(a1-2)[GalNAc(a1-3)]Gal(b1-4)GlcNAc(b1-2)Man
# Outline: as §1
# Fuc(b1-3)GlcNAc = biological target: Fuc(b1-3)GlcNAc
# Outline: as §1
# Gal(b1-3)Gal = biological target: Gal(b1-3)Gal
# Outline: as §1
# [7] = biological target: Gal(b1-3)[Fuc(a1-4)]GlcNAc(b1-2)Man(a1-3)[Gal(b1-3)[Fuc(a1-4)]GlcNAc(b1-2)Man(a1-6)]Man(b1-4)GlcNAc(b1-4)[Fuc(a1-6)]GlcNAc
# Outline: as §1
# Gal(b1-4)Gal = biological target: Gal(b1-4)Gal
# Outline: as §1
# Gal(b1-4)Glc6S = biological target: Gal(b1-4)Glc6S
# Outline: as §1
# Gal(b1-4)GlcNAc = biological target: Gal(b1-4)GlcNAc
# Outline: as §1
# [8] = biological target: Gal(b1-4)GlcNAc(b1-2)Man(a1-6)[Man(a1-3)]Man(b1-4)GlcNAc(b1-4)GlcNAc
# Outline: as §1
# [9] = biological target: Gal(b1-4)GlcNAc(b1-2)[Gal(b1-4)GlcNAc(b1-6)]Man(a1-6)[Gal(b1-4)GlcNAc(b1-2)Man(a1-3)]Man(b1-4)GlcNAc(b1-4)[Fuc(a1-6)]GlcNAc
# Outline: as §1
# [10] = biological target: Gal(b1-4)GlcNAc(b1-3)Gal(b1-4)GlcNAc(b1-3)GalNAc
# Outline: as §1
# Gal6P(b1-4)GlcNAc = biological target: Gal6P(b1-4)GlcNAc
# Outline: as §1
# Gal6S(b1-4)Glc6S = biological target: Gal6S(b1-4)Glc6S
# Outline: as §1
# [11] = biological target: GalNAc(b1-3)Gal(a1-4)Gal(b1-4)GlcNAc
# Outline: as §1
# GlcA(b1-6)Gal = biological target: GlcA(b1-6)Gal
# Outline: as §1
# [12] = biological target: GlcNAc(a1-4)Gal(b1-4)GlcNAc(b1-3)Gal(b1-4)[Fuc(a1-3)]GlcNAc(b1-3)Gal(b1-4)[Fuc(a1-3)]GlcNAc
# Outline: as §1
# [13] = biological target: GlcNAc(b1-2)[GlcNAc(b1-4)]Man(a1-3)[GlcNAc(b1-2)Man(a1-6)]Man(b1-4)GlcNAc(b1-4)GlcNAc
# Outline: as §1
# [14] = biological target: GlcNAc(b1-2)[GlcNAc(b1-4)]Man(a1-3)[GlcNAc(b1-4)][GlcNAc(b1-2)[GlcNAc(b1-6)]Man(a1-6)]Man(b1-4)GlcNAc(b1-4)GlcNAc
# Outline: as §1
# [15] = biological target: GlcNAc(b1-4)GlcNAc(b1-4)GlcNAc
# Outline: as §1
# [16] = biological target: GlcNAc(b1-4)GlcNAc(b1-4)GlcNAc(b1-4)GlcNAc(b1-4)GlcNAc(b1-4)GlcNAc
# Outline: as §1
# [17] = biological target: Man(a1-2)Man(a1-2)Man(a1-3)Man
# Outline: as §1
# [18] = biological target: Man(a1-2)Man(a1-2)Man(a1-6)[Man(a1-3)]Man
# Outline: as §1
# Man(a1-2)Man(a1-3)Man = biological target: Man(a1-2)Man(a1-3)Man
# Outline: as §1
# [19] = biological target: Man(a1-2)Man(a1-3)[Man(a1-2)Man(a1-6)]Man
# Outline: as §1
# [20] = biological target: Man(a1-2)Man(a1-3)[Man(a1-2)Man(a1-6)]Man(a1-6)[Man(a1-2)Man(a1-2)Man(a1-3)]Man
# Outline: as §1
# [21] = biological target: Man(a1-2)Man(a1-3)[Man(a1-2)Man(a1-6)]Man(a1-6)[Man(a1-2)Man(a1-2)Man(a1-3)]Man(b1-4)GlcNAc(b1-4)GlcNAc
# Outline: as §1
# [22] = biological target: Man(a1-2)Man(a1-3)[Man(a1-6)]Man(a1-6)[Man(a1-2)Man(a1-3)]Man(b1-4)GlcNAc(b1-4)GlcNAc
# Outline: as §1
# [23] = biological target: Man(a1-2)Man(a1-6)[Man(a1-3)]Man(a1-6)[Man(a1-2)Man(a1-2)Man(a1-3)]Man
# Outline: as §1
# [24] = biological target: Man(a1-2)Man(a1-6)[Man(a1-3)]Man(a1-6)[Man(a1-2)Man(a1-2)Man(a1-3)]Man(b1-4)GlcNAc(b1-4)GlcNAc
# Outline: as §1
# [25] = biological target: Man(a1-3)[Man(a1-6)]Man(a1-6)[Man(a1-2)Man(a1-3)]Man(b1-4)GlcNAc(b1-4)GlcNAc
# Outline: as §1
# [26] = biological target: Neu5Ac(a2-6)Gal(b1-4)GlcNAc(b1-2)Man(a1-3)[Gal(b1-4)GlcNAc(b1-2)Man(a1-6)]Man(b1-4)GlcNAc(b1-4)GlcNAc
# Outline: as §1
# [27] = biological target: Neu5Ac(a2-6)Gal(b1-4)GlcNAc(b1-2)Man(a1-6)[Man(a1-3)]Man(b1-4)GlcNAc(b1-4)GlcNAc
# Outline: as §1
# [28] = biological target: Neu5Ac(a2-6)Gal(b1-4)GlcNAc(b1-3)Gal(b1-3)GlcNAc
# Outline: as §1
# [29] = biological target: Neu5Ac(a2-6)Gal(b1-4)GlcNAc(b1-6)[Gal(b1-3)]GalNAc
# Outline: as §1
# [30] = biological target: Neu5Ac(a2-6)Gal(b1-4)GlcNAc6S
# Outline: as §1
# Neu5Ac(a2-6)GalNAc = biological target: Neu5Ac(a2-6)GalNAc
# Outline: as §1
# [31] = biological target: Neu5Ac(a2-6)GlcNAc(b1-4)GlcNAc
# Outline: as §1
# Neu5Gc(a2-3)Gal(b1-4)Glc = biological target: Neu5Gc(a2-3)Gal(b1-4)Glc
# Outline: as §1
binder,measurement,setting,value
B1,glycan array binding signal (z-score),[1],-0.133
same,glycan array binding signal (z-score),Fuc(a1-2)Gal(b1-3)GlcNAc,-0.139
same,glycan array binding signal (z-score),[2],0.021
same,glycan array binding signal (z-score),[3],-0.137
same,glycan array binding signal (z-score),[4],-0.138
same,glycan array binding signal (z-score),[5],-0.113
same,glycan array binding signal (z-score),[6],-0.138
same,glycan array binding signal (z-score),Fuc(b1-3)GlcNAc,-0.137
same,glycan array binding signal (z-score),Gal(b1-3)Gal,-0.144
same,glycan array binding signal (z-score),[7],0.648
same,glycan array binding signal (z-score),Gal(b1-4)Gal,-0.143
same,glycan array binding signal (z-score),Gal(b1-4)Glc6S,-0.134
same,glycan array binding signal (z-score),Gal(b1-4)GlcNAc,-0.131
same,glycan array binding signal (z-score),[8],-0.141
same,glycan array binding signal (z-score),[9],-0.131
same,glycan array binding signal (z-score),[10],0.024
same,glycan array binding signal (z-score),Gal6P(b1-4)GlcNAc,-0.134
same,glycan array binding signal (z-score),Gal6S(b1-4)Glc6S,-0.128
same,glycan array binding signal (z-score),[11],-0.131
same,glycan array binding signal (z-score),GlcA(b1-6)Gal,-0.139
same,glycan array binding signal (z-score),[12],-0.031
same,glycan array binding signal (z-score),[13],-0.139
same,glycan array binding signal (z-score),[14],-0.141
same,glycan array binding signal (z-score),[15],-0.14
same,glycan array binding signal (z-score),[16],-0.135
same,glycan array binding signal (z-score),[17],5.28
same,glycan array binding signal (z-score),[18],9.44
same,glycan array binding signal (z-score),Man(a1-2)Man(a1-3)Man,4.43
same,glycan array binding signal (z-score),[19],7.03
same,glycan array binding signal (z-score),[20],6.69
same,glycan array binding signal (z-score),[21],3.1
same,glycan array binding signal (z-score),[22],5.79
same,glycan array binding signal (z-score),[23],6.04
same,glycan array binding signal (z-score),[24],13.3
same,glycan array binding signal (z-score),[25],7.25
same,glycan array binding signal (z-score),[26],-0.142
same,glycan array binding signal (z-score),[27],-0.143
same,glycan array binding signal (z-score),[28],-0.123
same,glycan array binding signal (z-score),[29],-0.107
same,glycan array binding signal (z-score),[30],-0.142
same,glycan array binding signal (z-score),Neu5Ac(a2-6)GalNAc,-0.133
same,glycan array binding signal (z-score),[31],-0.135
same,glycan array binding signal (z-score),Neu5Gc(a2-3)Gal(b1-4)Glc,-0.12
